# Assay outcomes (PubChem BioAssay)
# KB-3-1 cytotox: kills parental KB-3-1 adenocarcinoma cells; KB-3-1 viability, CellTiter-Glo ATP luminescence, 72 h; Potency, µM (top dose mostly 46.1 µM), hits mostly cytotoxic; 1.4% of 400,000 active; further: nearly all actives have a fitted effect of over 60% in size
#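 KB-3-1 parental drug-naive adenocarcinoma cells in DMEM/10% FBS, incubated 72 h at 37 C with pin-transferred compounds across a concentration series. Viability by CellTiter-Glo luminescence; concentration-response curves fitted after normalization.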
# DT40 TDP1 no CPT: qHTS for Inhibitors of human tyrosyl-DNA phosphodiesterase 1 (TDP1): qHTS in cells in absence of CPT; DT40 Tdp1-/- hTDP1 cells, no CPT, ATP luminescence, 48 h; Potency, µM (titrated, usually from 46.2 µM), most hits filed as inhibitors; 15% of 420,000 active; AID 686978, 2013; further: nearly all actives have a fitted effect of over 55% in size
#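 A cellular qHTS used chicken DT40 cells lacking endogenous Tdp1 but carrying stably transfected human TDP1. Compounds were applied without camptothecin, and cell growth kinetics were judged by ATP-dependent luminescence after ≥48 hr.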
# HT1080-NT tox: kills 2HG-producing HT-1080-NT fibrosarcoma cells | HT-1080-NT fibrosarcoma viability, CellTiter-Glo ATP luminescence, 48 h | Potency, µM (top dose mostly 46.1 µM), actives largely listed as cytotoxic | 1.6% of 360,000 active;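 further: NT is the 2HG producing partner of a matched IDH1 knockdown line; nearly all actives have a fitted effect of over 55% in size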
#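 Fibrosarcoma NT cells, 750 per well in 5% FBS RPMI, were exposed to compound for 48 hours. Viability: CellTiter-Glo luminescence.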
# KB-V1 cytotox: KB-V1 MDR subline cytotoxicity | KB-V1 MDR cells viability, CellTiter-Glo, 72 h | Potency, µM (titrated, usually from 46.1 µM), usual class: cytotoxic | 3.4% of 400,000 active; further: nearly all actives have a fitted effect of over 60% in size
#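 Readout: CellTiter-Glo luminescence, 10 min after addition. Cells: KB-V1 MDR subline, 72 h at 37 degrees C with compound. Analysis: corrected, normalized data fitted to concentration-effect curves.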
# TDP1 cell CPT: DT40-hTDP1 cell growth loss with CPT | chicken DT40 Tdp1-/-;hTDP1 cells + 20 nM CPT, ATP luminescence, 48 h | Potency, µM (series often up to 46.2 µM), most hits filed as inhibitors | 12% of 420,000 active | AID 686979; further: nearly all actives have a fitted effect of over 55% in size
#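 Cell growth measured by CellTiter-Glo luminescence after a minimum 48 h, 37 C compound exposure with 20 nM CPT in Tdp1-knockout DT40 cells stably expressing hTDP1, seeded 400/well; qHTS titration format.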
# HT1080 IDH1KD tx: toxicity to HT-1080 IDH1 knockdown cells (counter line); Potency, µM (doses to about 46.1 µM), most hits filed as cytotoxic; HT-1080 IDH1 knockdown viability, ATP luminescence, 48 h; 2% of 360,000 active
#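 Using the IDH1-knockdown HT-1080 line run in the same batch and compound series as the NT line, viability after 48 h at 37 °C was determined by CellTiter-Glo luminescence and expressed as % activity.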
# A number is an active result; 0 = inactive; ? = inconclusive; - = no result shown. This is a sample that favours compounds with a hit; in the whole collection about 19% have one here. The call rests on the fitted dose curve; in most records, active means well fitted curve in the direction sought with a large enough effect; inconclusive means small, poorly fitted or top-dose-only effect, or another doubt; inactive means no such curve, though single readings can be large; an effect the other way counts as inactive or inconclusive.
SMILES,KB-3-1 cytotox,DT40 TDP1 no CPT,HT1080-NT tox,KB-V1 cytotox,TDP1 cell CPT,HT1080 IDH1KD tx
CC1CN(CCCCOc2cccc(Oc3ccccc3)c2)CC(C)O1 (centres undefined),0,?,0,?,?,0
CCOC(=O)c1cc(-c2ccc(OC)cc2)n(CCC(=O)NCCc2ccccc2)c1C,-,18µM,-,-,21µM,-
CSc1ccc(CCNC(=O)c2cc(-c3ccccc3)c(N3CCOCC3)s2)cc1,0,16µM,0,0,?,0
C=CCn1c(C)cc(-c2csc(NC(=O)C3CCN(c4ncnc5sc(C)c(C)c45)CC3)n2)c1C,0,21µM,0,0,?,0
Cc1ccccc1NC(=O)Nc1ccccc1C(=O)NCc1ccccc1,?,?,0,0,0,0
COC(=O)c1ccc(C(=O)OC)c(NC(=O)CN(C)Cc2cccc(Cl)c2Cl)c1,0,?,0,?,?,0
CCC(Sc1ncc(S(=O)(=O)c2ccc(Cl)cc2)c(=O)[nH]1)C(=O)Nc1ccc(OC)cc1 (centres undefined),0,-,-,0,-,-
COc1cc2c(cc1OC)C1CCc3cc4c(cc3C1N=C2)OCO4 (centres undefined),?,13µM,0,?,16µM,0
O=C(c1ccco1)N1CCN(CC(O)COc2ccc3oc4ccccc4c3c2)CC1 (centres undefined),0,?,0,?,18µM,?
CCOc1ccc(CNC(=O)Cc2ccc(NC(=O)N3CCCCc4ccccc43)cc2)cc1OC,0,?,-,0,?,-
O=C(CCCN1C(=O)c2cccnc2Oc2ccc(Cl)cc21)NCc1ccc(F)cc1,0,?,-,0,?,-
Cc1cccc(N(CC(=O)NC2CCCC2)C(=O)c2csnn2)c1C,?,0,0,0,0,0
CC(C)COc1ccc(C(=O)N(Cc2ccc(N(C)C)cc2)Cc2ccco2)cc1,-,15µM,-,-,18µM,-
CC(=O)Nc1ccc(-c2ccnc3c2CC(C(=O)Nc2cccc(Oc4ccccc4)c2)O3)cc1 (centres undefined),?,20.6µM,?,?,?,14.6µM
CCC(=O)c1ccc(OCC(O)CN2CCN(c3ccc(F)cc3)CC2)cc1 (centres undefined),0,0,0,0,0,0
ClC(Cl)(c1nnnn1-c1ccccc1)c1nnnn1-c1ccccc1,0,2.59µM,?,0,1.3µM,6.51µM
Cc1ccccc1Cc1c(C)nc2c(C(=O)N3CCN(Cc4ccc5c(c4)OCO5)CC3)cnn2c1C,0,18µM,0,8.2µM,?,?
CC(C)c1ccc(O)c(NC(=S)NC(=O)c2cccnc2)c1,0,18.4µM,?,?,4.61µM,?
Cc1ccc(-n2c(=O)c3cccnc3n2CC(=O)Nc2cc(Cl)ccc2C)cc1,0,0,-,0,0,-
CCc1ccc(S(=O)(=O)N2CCN(c3ccccc3OC)CC2)cc1,0,0,0,?,0,0
CC(=O)Nc1ccc(Br)c2ccccc12,0,?,0,0,0,0
CCOc1ccc(Br)cc1CC(=O)O,0,0,0,0,0,0
Cc1sc2nc(CN(Cc3ccccc3)C(=O)NC3CCCCC3)[nH]c(=O)c2c1C,0,18.4µM,?,0,20.6µM,?
O=c1c(-c2c(O)cc(O)c3c2O[C@H](c2ccc(O)cc2)CC3)c(-c2ccc(O)cc2)oc2cc(O)cc(O)c12,0,5.2µM,0,0,?,0
COc1ccc(NC(=O)c2cc(-c3cc(F)ccc3OC(C)C)n[nH]2)c(C)c1,0,16µM,0,0,?,0
O=C(c1coc(=O)c(Br)c1)N1CCC(C(O)(c2ccccc2)c2ccccc2)CC1,0,1.8µM,0,0,0.65µM,0
Cc1sc2ncnc(N3CCC(C(=O)Nc4ccc(Cl)c(Cl)c4)CC3)c2c1C,?,?,0,0,?,0
